For part of these data: Potency and affinity values are given separately. Active and inactive are the calls of the source.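 The calls were made as follows, unless noted: active = earlier screen potentiator hit that boosts the TRPC4 ion channel at some dose, with a dose response; inactive = no potentiation, no dose response, or not a prior hit.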
Experiments:
[1] = tested on: TRPC4 beta (transient receptor potential cation channel C4), mouse; assay: TRPC4 cation channel opening, retest – cell-based, Fluo4 calcium, HEK293 TRPC4beta/mu-opioid, duplicates, 10 µM, confirmation (AID 2426;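 active = fluorescence ratio normalized to control raised more than 50% in primary screen plus both repeat runs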); settings: Fluo4 calcium fluorescence, at 10 µM; active compounds read high
[2] = tested on: transient receptor potential cation channel C4 beta (TRPC4), mouse; assay: TRPC4 cation channel opening, second retest – cell-based, second round, Fluo4, HEK293 TRPC4beta/mu-opioid, 1 µM, confirmation (AID 2461;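 active = primary screen active and over 50% activation in each of two duplicate runs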); settings: Fluo4 calcium fluorescence, at 1 µM; active compounds read high
[3] = tested on: TRPC4 (transient receptor potential cation channel C4 beta), mouse; assay: potentiation of DAMGO EC20 TRPC4 response – cell-based, second round, Fluo-4, HEK293 TRPC4beta/mu-opioid, 1 µM, confirmation (AID 2554;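 active = primary screen hit whose fluorescence ratio, in both repeats, exceeds the weak agonist control mean by 3 SD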); settings: DAMGO EC20, Fluo-4 calcium flux, at 1 µM; active compounds read high
[4] = tested on: TRPC4 beta (transient receptor potential cation channel C4), mouse; assay: potentiation of DAMGO EC20 TRPC4 response – cell-based, Fluo-4, HEK293 TRPC4beta/mu-opioid, confirmation (AID 2555;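 active = primary screen hit whose calcium fluorescence ratio, in both repeats, exceeds the weak agonist control mean by 3 SD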); settings: DAMGO EC20, Fluo-4 calcium flux, at 10 µM; active compounds read high
[5] = biological target: Short transient receptor potential channel 4 (Mus musculus) (UniProt Q9QUQ5); assay: blockers of DAMGO-evoked TRPC4 calcium flux – cell-based, Fluo4, HEK293 TRPC4beta/mu-opioid, confirmation (AID 2636;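 active = calcium signal cut by more than 3 SD below the full-agonist control yet still positive, in both repeats and the earlier primary screen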); settings: at 10 µM; active compounds read high
[6] = biological target: Short transient receptor potential channel 4 (Mus musculus) (UniProt Q9QUQ5); assay: blockers of DAMGO-evoked TRPC4 calcium flux – cell-based, second round, Fluo4, HEK293 TRPC4beta/mu-opioid, 1 µM, confirmation (AID 2637;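 active = calcium signal ratio cut to more than 3 SD under the fully stimulated control mean yet still positive, in both repeats and the primary screen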); settings: at 1 µM; active compounds read high
[7] = biological target: Short transient receptor potential channel 4 (Mus musculus) (UniProt Q9QUQ5); assay: calcium entry via TRPC4 opening agents – cell-based, HEK293 TRPC4/mu-opioid, Fluo-4 calcium, dose response (AID 434937;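 active = primary screen activator hit with a dose response curve and TRPC4 channel activation at any tested dose; inactive = no activation, no dose response, or not a primary hit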)
[8] = biological target: Short transient receptor potential channel 4 (Mus musculus) (UniProt Q9QUQ5); assay: potentiation of DAMGO-evoked TRPC4 calcium signal – cell-based, HEK293 TRPC4/mu-opioid, Fluo-4 calcium, EC20 DAMGO, dose response (AID 434941);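 also: calcium entry triggered by an EC20 dose of DAMGO at the co-expressed mu-opioid receptor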
[9] = biological target: Short transient receptor potential channel 4 (Mus musculus) (UniProt Q9QUQ5); assay: block of DAMGO-driven TRPC4 calcium entry – cell-based, HEK293 TRPC4/mu-opioid, Fluo-4 calcium, dose response (AID 434942;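 active = primary screen inhibitor hit that blocks the TRPC4 channel at some tested dose, yielding a dose curve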)
[10] = biological target: Short transient receptor potential channel 6 (Mus musculus) (UniProt Q61143); assay: TRPC6 blockade by TRPC4 inhibitor hits – cell-based, HEK293, membrane potential dye, duplicate, selectivity assay for TRPC4 inhibitor project, confirmation (AID 434948;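 active = active in primary screen and both duplicates, each dropping signal beyond three positive-control SD with fluorescence still positive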); settings: HEK293 TRPC6, membrane potential dye fluorescence, at 10 µM, stimulated with maximal-effect acetylcholine; active compounds read high
[11] = biological target: Short transient receptor potential channel 6 (Mus musculus) (UniProt Q61143); assay: TRPC6 opening by TRPC4 activator hits – cell-based, HEK293, membrane potential dye, duplicate, selectivity assay for TRPC4 activator project, confirmation (AID 434950;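 active = membrane potential signal rise above negative control mean plus 3 SD in both duplicates, also active in the earlier TRPC4 screen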;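 as to activation: 0% = buffer only wells and 100% = acetylcholine maximal-effect wells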); settings: HEK293 TRPC6, membrane potential fluorescence, at 10 µM; activation: active compounds read high; outcome: activation
[12] = biological target: Short transient receptor potential channel 6 (Mus musculus) (UniProt Q61143); assay: positive modulators of mouse TRPC6 channel – HEK293 cells, membrane potential dye, duplicate, selectivity assay for TRPC4 potentiator project, confirmation (AID 434952;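 active = compound raising the membrane signal above positive-control mean plus 3 SD in both repeats, and a primary screen hit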); settings: HEK293 TRPC6, membrane potential dye fluorescence, at 10 µM, maximal acetylcholine added after compound; active compounds read high
[13] = biological target: Short transient receptor potential channel 4 (Mus musculus) (UniProt Q9QUQ5); assay: calcium flux activators in TRPC4/5HT1a cells, counter-screen for TRPC4 activator project, cell-based, second counter screen, HEK293 TRPC4/5HT1a, Fluo-4 (AID 434977;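 active = calcium signal rise above buffer-control mean plus 5 SD in both duplicates, and also a hit in the primary screen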;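 as to activation: plate controls were assay buffer for no effect and maximal serotonin response for full effect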); settings: Fluo-4 calcium flux, at 10 µM; active compounds read high
[14] = serotonin-gated TRPC4 signal block – cell-based, second counter screen, HEK293 TRPC4/5HT1a, Fluo-4, counter-screen for TRPC4 inhibitor project, confirmation (AID 434978;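 active = primary screen active whose calcium signal fell more than 3 SD beyond the full-serotonin control mean in both duplicate plates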;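 also: serotonin given first at submaximal then at maximal dose after compound preincubation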); settings: Fluo-4 calcium flux, at 10 µM, serotonin added to trigger calcium flux; active compounds read high
[15] = tested on: TRPC4 (mouse), co-expressed with 5HT1a in HEK293; assay: enhancement of serotonin-evoked TRPC4 response – cell-based, second counter screen, HEK293 TRPC4/5HT1a, Fluo-4, counter-screen for TRPC4 potentiator project, confirmation (AID 434979;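 active = signal rise over 3 SD above mean of control wells given weak agonist, in both repeats and first screen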); settings: Fluo-4 calcium flux, at 10 µM, serotonin added at its EC20 dose; active compounds read high
[16] = nonspecific calcium rise without TRPC4 – cell-based, HEK293 mu-opioid receptor line, counter-screen for TRPC4 activator project, confirmation (AID 449723;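 active = hit in primary screen, with calcium signal over 5 SD above buffer well mean in both duplicates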;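 also: counter screen cells carry the mu-opioid receptor alone and lack TRPC4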); settings: HEK293 mu-opioid cells, Fluo-4 calcium fluorescence, at 10 µM; active compounds read high
[17] = nonspecific potentiation of DAMGO calcium response – cell-based, HEK293 mu-opioid receptor line, counter-screen for TRPC4 allosteric potentiator project, confirmation (AID 449724;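 active = calcium signal rise more than 3 SD above the low-dose agonist control mean, in both duplicate plates and the primary screen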); settings: HEK293 mu-opioid receptor cells, Fluo-4 calcium flux, at 10 µM, compound added before EC20 DAMGO stimulus; active compounds read high

Sequence of Short transient receptor potential channel 6 (Mus musculus) (Q61143 whole entry, looked up): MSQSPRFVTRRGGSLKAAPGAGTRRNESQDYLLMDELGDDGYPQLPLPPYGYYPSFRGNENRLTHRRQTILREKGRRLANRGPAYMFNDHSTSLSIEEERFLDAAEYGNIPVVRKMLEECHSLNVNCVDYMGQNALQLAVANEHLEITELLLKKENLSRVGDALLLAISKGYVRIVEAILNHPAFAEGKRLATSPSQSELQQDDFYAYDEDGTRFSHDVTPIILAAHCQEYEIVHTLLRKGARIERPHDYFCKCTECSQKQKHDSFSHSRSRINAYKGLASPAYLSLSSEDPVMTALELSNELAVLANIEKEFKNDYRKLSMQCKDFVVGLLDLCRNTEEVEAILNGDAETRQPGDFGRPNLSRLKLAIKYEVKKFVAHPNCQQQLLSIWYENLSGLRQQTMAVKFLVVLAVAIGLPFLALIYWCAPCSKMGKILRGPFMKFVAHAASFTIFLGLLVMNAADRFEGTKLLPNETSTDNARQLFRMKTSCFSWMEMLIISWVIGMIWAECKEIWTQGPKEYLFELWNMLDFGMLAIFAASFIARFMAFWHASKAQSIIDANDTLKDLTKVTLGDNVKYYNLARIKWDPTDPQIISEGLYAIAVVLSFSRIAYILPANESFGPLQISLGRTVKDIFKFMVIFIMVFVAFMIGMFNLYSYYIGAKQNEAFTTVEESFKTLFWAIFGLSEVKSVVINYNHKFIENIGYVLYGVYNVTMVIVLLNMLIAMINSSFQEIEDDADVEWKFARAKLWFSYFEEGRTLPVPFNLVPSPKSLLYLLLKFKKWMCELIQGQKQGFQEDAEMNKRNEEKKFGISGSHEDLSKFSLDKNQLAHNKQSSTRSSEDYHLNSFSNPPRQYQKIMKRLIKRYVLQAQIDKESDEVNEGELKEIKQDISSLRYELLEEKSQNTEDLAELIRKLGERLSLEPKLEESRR
Sequence of Short transient receptor potential channel 4 (Mus musculus) (Q9QUQ5 whole entry, looked up): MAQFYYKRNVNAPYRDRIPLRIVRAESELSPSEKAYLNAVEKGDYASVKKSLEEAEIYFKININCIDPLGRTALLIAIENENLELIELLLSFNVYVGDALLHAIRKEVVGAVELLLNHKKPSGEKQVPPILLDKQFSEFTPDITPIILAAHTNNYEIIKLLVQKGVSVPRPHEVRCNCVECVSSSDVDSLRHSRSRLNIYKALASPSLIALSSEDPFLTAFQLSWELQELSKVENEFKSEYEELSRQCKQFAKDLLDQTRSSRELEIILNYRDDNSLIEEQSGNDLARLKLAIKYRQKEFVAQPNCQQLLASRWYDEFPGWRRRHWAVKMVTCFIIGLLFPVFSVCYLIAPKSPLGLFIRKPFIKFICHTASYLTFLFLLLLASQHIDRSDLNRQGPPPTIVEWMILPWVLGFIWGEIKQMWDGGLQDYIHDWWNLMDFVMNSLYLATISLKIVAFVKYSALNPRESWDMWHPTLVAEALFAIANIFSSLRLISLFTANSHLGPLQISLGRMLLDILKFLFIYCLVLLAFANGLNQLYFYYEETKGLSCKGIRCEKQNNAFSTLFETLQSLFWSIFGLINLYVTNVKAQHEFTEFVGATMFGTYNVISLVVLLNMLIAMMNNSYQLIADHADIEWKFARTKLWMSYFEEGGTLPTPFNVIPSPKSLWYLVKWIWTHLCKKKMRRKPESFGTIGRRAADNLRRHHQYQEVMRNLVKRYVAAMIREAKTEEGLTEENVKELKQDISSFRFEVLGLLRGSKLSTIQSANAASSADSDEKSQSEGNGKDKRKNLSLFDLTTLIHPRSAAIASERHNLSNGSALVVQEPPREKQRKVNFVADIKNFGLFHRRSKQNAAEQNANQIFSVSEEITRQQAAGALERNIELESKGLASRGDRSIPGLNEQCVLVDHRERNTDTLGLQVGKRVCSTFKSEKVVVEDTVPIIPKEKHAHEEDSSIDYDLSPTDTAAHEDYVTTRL

c1ccc(Cn2nnc3cnccc32)cc1
inactive: outcome [1] | outcome [2] | outcome [3] | outcome [4] | outcome [6] | outcome [7] | outcome [8] | outcome [9] | outcome [10] | outcome [11] | outcome [12] | outcome [13] | outcome [14] | outcome [15] | outcome [16] | outcome [17]
active: inhibition [5] 65%

Clc1cccc2c3c([nH]c12)CCNC3
active: potentiation [4] 38% | potentiation [15] 40.3%
inactive: outcome [1] | outcome [2] | outcome [3] | outcome [5] | outcome [6] | outcome [7] | outcome [8] | outcome [9] | outcome [10] | outcome [11] | outcome [12] | outcome [13] | outcome [14] | outcome [16] | outcome [17]

O=C(COC(=O)CSc1ccc([N+](=O)[O-])cc1)NCCCc1ccccc1
inactive: outcome [1] | outcome [2] | outcome [3] | outcome [4] | outcome [5] | outcome [6] | outcome [7] | outcome [8] | outcome [9] | outcome [10] | outcome [11] | outcome [12] | outcome [13] | outcome [14] | outcome [15] | outcome [16] | outcome [17]

O=C(NCCCN1CCN(CCCNC(=O)c2cccc(Cl)c2)CC1)c1cccc(Cl)c1
inactive: outcome [1] | outcome [2] | outcome [4] | outcome [5] | outcome [6] | outcome [7] | outcome [8] | outcome [9] | outcome [10] | outcome [11] | outcome [12] | outcome [13] | outcome [14] | outcome [16] | outcome [17]
active: potentiation [3] 22% | potentiation [15] 11.3%

CC(C)(C)NCc1cc(Cl)ccc1OCc1cccs1
inactive: outcome [1] | outcome [2] | outcome [3] | outcome [4] | outcome [5] | outcome [6] | outcome [7] | outcome [8] | outcome [9] | outcome [10] | outcome [11] | outcome [12] | outcome [13] | outcome [14] | outcome [15] | outcome [16] | outcome [17]

CSCC[C@H](NC(=O)N1CCn2c1nc1ccccc12)C(=O)NCc1ccc(C)cc1
active: potentiation [4] 30% | potentiation [15] 6.18%
inactive: outcome [1] | outcome [2] | outcome [3] | outcome [5] | outcome [6] | outcome [7] | outcome [8] | outcome [9] | outcome [10] | outcome [11] | outcome [12] | outcome [13] | outcome [14] | outcome [16] | outcome [17]

CC1(C(=O)OCc2cc(=O)n3cc(Br)ccc3n2)CC1(Cl)Cl (stereo not given)
active: potentiation [3] 15% | potentiation [4] 84% | potentiation [15] 56.2%
inactive: outcome [1] | outcome [2] | outcome [5] | outcome [6] | outcome [7] | outcome [8] | outcome [9] | outcome [10] | outcome [11] | outcome [12] | outcome [13] | outcome [14] | outcome [16] | outcome [17]

CC(=O)Oc1c(C)cc(O)c2ccccc12
inactive: outcome [1] | outcome [2] | outcome [3] | outcome [4] | outcome [5] | outcome [6] | outcome [7] | outcome [8] | outcome [9] | outcome [10] | outcome [11] | outcome [12] | outcome [13] | outcome [14] | outcome [15] | outcome [16] | outcome [17]

O=C(c1ccccc1)C1CCc2occc2C1=O (stereo not given)
inactive: outcome [1] | outcome [2] | outcome [3] | outcome [4] | outcome [5] | outcome [6] | outcome [7] | outcome [8] | outcome [9] | outcome [10] | outcome [11] | outcome [12] | outcome [13] | outcome [14] | outcome [15] | outcome [16] | outcome [17]

Cc1ccc(C2N(c3cccc(Cl)c3)C(=O)C3CCCN32)o1 (stereo not given)
active: potentiation [3] 19% | potentiation [4] 16% | potentiation [15] 13.4%
inactive: outcome [1] | outcome [2] | outcome [5] | outcome [6] | outcome [7] | outcome [8] | outcome [9] | outcome [10] | outcome [11] | outcome [12] | outcome [13] | outcome [14] | outcome [16] | outcome [17]

CC(C)(C)c1ccc(-c2nnc3sc(-c4ccccn4)nn23)cc1
active: potentiation [4] 68%
inactive: outcome [1] | outcome [2] | outcome [3] | outcome [5] | outcome [6] | outcome [7] | outcome [8] | outcome [9] | outcome [10] | outcome [11] | outcome [12] | outcome [13] | outcome [14] | outcome [15] | outcome [16] | outcome [17]

Oc1ccccc1-c1cc(-c2ccco2)[nH]n1
inactive: outcome [1] | outcome [2] | outcome [3] | outcome [4] | outcome [5] | outcome [6] | outcome [7] | outcome [8] | outcome [9] | outcome [10] | outcome [11] | outcome [12] | outcome [13] | outcome [14] | outcome [15] | outcome [16] | outcome [17]

CCOc1cc(N(CC)CC)ccc1/C=C(/C#N)c1nc2ccccc2[nH]1
active: activation [11] 86% | activation [13] 16.9% | activation [16] 31.5%
inactive: outcome [1] | outcome [2] | outcome [3] | outcome [4] | outcome [5] | outcome [6] | outcome [7] | outcome [8] | outcome [9] | outcome [10] | outcome [12] | outcome [14] | outcome [15] | outcome [17]

CC(C)(C)c1ccccc1OCCCCCn1ccnc1
inactive: outcome [1] | outcome [2] | outcome [3] | outcome [4] | outcome [5] | outcome [6] | outcome [7] | outcome [8] | outcome [9] | outcome [10] | outcome [11] | outcome [12] | outcome [13] | outcome [14] | outcome [15] | outcome [16] | outcome [17]

CSc1ncccc1C(=O)OCC(=O)N(CC(C)C)c1c(N)n(Cc2ccccc2)c(=O)[nH]c1=O
inactive: outcome [1] | outcome [2] | outcome [3] | outcome [4] | outcome [5] | outcome [6] | outcome [7] | outcome [8] | outcome [9] | outcome [10] | outcome [11] | outcome [12] | outcome [13] | outcome [14] | outcome [15] | outcome [16] | outcome [17]

Source: PubChem BioAssay
